# Data taken from PubChem BioAssay AID624396 (The Scripps Research Institute Molecular Screening Center, 2012).
# Activity calls are given as the source filed them.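 The calls were made as follows: active = over 15% of cells apoptotic at 25 µM, or half-maximal dose of 10 µM or lower; inactive = the rest.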
# Tested on: DHL-10
# Assay: apoptosis induction in cancer cell lines, late-stage follow-up, mechanism study for MCL1-BIM inhibitor project, imaging, DAPI staining, cell line panel, probe (AID 624396)
# Details: DAPI nuclear morphology
structure (smiles),measurement,value
CCN1CCN(C(c2ccc(C(F)(F)F)cc2)c2ccc3cccnc3c2O)CC1 (stereo unspecified),outcome,inactive
